Results on 70 molecules are retold here after ChEMBL document CHEMBL4513216, “Probing the Open Global Health Chemical Diversity Library for Multistage-Active Starting Points for Next-Generation Antimalarials” (ACS Infect Dis, 2020).

Screen size: about 69,000 compounds; about 8,600 (12%) showed an effect of 50% or more. This is one part of a sample in which strong results are shown more often than they occur.

The subject of this assay is Plasmodium berghei. Kind of assay: Screen against P. berghei liver stage (PbLuc), transformed with Luciferase, at 10uM. The class given is functional, HepG2. The following applies: tested at 10 uM.
Regarding `COc1ccc(C(C)NCc2c[nH]nc2C)cc1Br` (stereo not given), the INHIBITION is 43.9%.
`O=C(C1CC=CC1)N1CCC2(CC1)CNCCO2`: the INHIBITION came to 29%.
Consider `COc1ccccc1OCC(=O)N1CCC[C@]2(C[C@@H](OC)CO2)C1`, for which the INHIBITION is recorded as 54.7%.
The same measure for `COc1cc2[nH]c(C(=O)O)cc2c(OC)c1C`: -13.1%.
In the case of `Cc1[nH]ccc1C(=O)Nc1cccc(CN2CCC(O)CC2)c1`, the INHIBITION was found to be -4.74%.
Turning to `CC(C)NC(=O)c1cc(Br)c2c(c1)OCCO2`, the INHIBITION is on record as -48.4%.
Turning to `O=C(c1cc[nH]n1)N1CCCC1c1cncc(CN2CCOCC2)n1` (stereo not given), the INHIBITION was determined as 11.8%.
The same measure for `CNc1ncc(CN(C)Cc2cc3n(n2)CCNC3)cn1`: -99.3%.
For `CNC(=O)c1ccc(-c2ccc(CNS(=O)(=O)N(C)C)cc2)nc1C`, the INHIBITION is on record as 8.12%.
With `N#Cc1ccccc1CN1CCC(CN2CCOCC2)C1` (stereo not given), the INHIBITION worked out at -19.8%.
On to `NC(=O)C1CCN(C(=O)c2ccc(OCc3cscn3)cc2)CC1`, for which the INHIBITION is given as 56.85%.
As for `COc1ccc(CN(C)[C@@H]2CN(C(=O)c3cnn(C)c3)C[C@H]2O)cc1`, the INHIBITION was 2.71%.
`Cn1ccc(C(=O)Nc2nccn2Cc2ccccc2Cl)cc1=O`: the INHIBITION is 9.91%.
Consider `Cn1c(C2CC2)nc2c1CCN(CC(=O)Nc1nncs1)C2`, for which the INHIBITION is 17%.
Turning to `Cc1[nH]c2ccccc2c1-c1ccnc(NCCN2CCCCC2)n1`, the INHIBITION is reported as 61.9%.
Take `COc1ccc2c(c1)OCC(CNC1CCc3nc(C)nn3C1)=C2` (stereo not given): the INHIBITION is 85.2%.
Turning to `Cc1c(C(N)=O)sc2nc(C(F)(F)F)ccc12`, the INHIBITION was 54.5%.
`Cc1nnc(N2C[C@H](Oc3ccccn3)[C@H]3OCCC[C@H]32)s1`: the INHIBITION is recorded as -10.3%.
Take `c1ccc2oc(CN3CCCCC3Cn3cncn3)nc2c1` (stereo not given): the INHIBITION is 55.4%.
`CCN(Cc1cccnc1)CC1(C)Cc2c(N)nc(N)nc2O1` (stereo not given): the INHIBITION was determined as 4.57%.
For the molecule `Cc1nc(C)n(CC2CN(Cc3noc(C4CC4)n3)CCO2)n1` (stereo not given), the INHIBITION is listed as 16.8%.
With `COc1c(C2CCCN2C(=O)c2cnccn2)c(C)nn1C` (stereo not given), the INHIBITION is 5.7%.
Next, `Cc1cccc(-c2cc(-c3c(C)nn(CCO)c3C)c(C#N)c(N)n2)c1`: -13.2%; `O=C1[C@@H]2CN(C3CCOCC3)C[C@H]2CCN1CC1CC1`: 3.81%; `Cc1ccc(Oc2nccnc2C2CCN(C(=O)C(C)(C)N)CC2)cc1`: 33.7%.
Take `Cc1ccc(N2N=C(C(N)=O)S(=O)(=O)c3cccnc32)cc1`: the INHIBITION is reported as 41.5%.
The same measure for `Cc1cc(C(=O)N2CCCC(n3ccnc3C)C2)c(C)s1` (stereo not given): 18.2%; for `NCC1(c2cccc(C(F)(F)F)c2)CCOCC1`: 8.47%; for `COC(=O)c1cnn(-c2cc(Oc3cccc(C)c3)ncn2)c1N`: 72%.
With `Cc1oncc1C(=O)NCc1cc(=O)n2c(n1)CN(C)CCC2`, the INHIBITION is 16.5%.
Next, `N#Cc1ncn(CCS(=O)(=O)c2ccc(Br)cc2)n1`: 41.4%.
Regarding `CCSc1ccc(C(=O)N2CCC3(CCC(=O)N(C)C3)CC2)s1`, the INHIBITION is 20.3%.
For `CN(Cc1ccc(F)cc1)C(=O)NCC1(N2CCOCC2)CCSC1` (stereo not given), the INHIBITION is 36.8%.
As to `O=C1N(CCCc2ccccc2)CCCC1(O)CNCC1CCCCC1` (stereo not given), the INHIBITION is 39.5%.
As to `CN(Cc1cc(C(C)(C)C)n[nH]1)C(=O)c1ccc2nccn2c1`, the INHIBITION is recorded as 48.3%.
In the case of `Cc1nnc2n1CCN(C(C(=O)NC(C)C)c1ccccc1)C2` (stereo not given), the INHIBITION is 15.2%.
For `COCCN1CCC(NC(=O)C/C=C/c2ccc(C(C)C)cc2)CC1`, the INHIBITION worked out at 61.1%.
Turning to `Cn1cc(CNC2CCCOc3c2ccc2ccccc32)cn1` (stereo not given), the INHIBITION is listed as -28.7%.
As to `CN(Cc1nccn1C)C(CO)c1cccc(Br)c1` (stereo not given), the INHIBITION is on record as 33.7%.
Regarding `CN(Cc1ccncc1)Cc1nccn1Cc1ccccc1`, the INHIBITION amounted to -46.4%.
As for `CCS(=O)(=O)N1Cc2ccnn2CC(c2nc(C)no2)C1` (stereo not given), the INHIBITION was found to be -5.63%.
`CCN1CCC2(CCN(Cc3ccc(OC)cc3)CC2)C1=O`: the INHIBITION was 38.3%.
On to `CC(NC(=O)c1cc(-c2cccc(Cl)c2)no1)C(=O)N(C)C` (stereo not given), for which the INHIBITION was -21.6%.
As to `O=C(NCCOc1ncc(Cl)cc1Cl)c1cccnc1`, the INHIBITION amounted to 19.4%.
Regarding `CC(C)c1nc(S(=O)(=O)N(C)c2cc(F)ccc2F)c[nH]1`, the INHIBITION is reported as 23.3%.
Next, `Cc1cc(N2CCCC2c2cc(Nc3cnccn3)nc(C)n2)ncn1` (stereo not given): -50.2%.
With `N#Cc1ccc(C(=O)N2CCC3(CC2)CC3)cc1`, the INHIBITION is 40.8%.
The same measure for `CNC(=O)CN(C)Cc1ccc(F)cc1Cl`: -154%.
As to `COc1cc(C)c(NC(=O)NCCn2cccc2)cc1OC`, the INHIBITION was 52.2%.
With `CC(C)(C)CN(CCC#N)C(=O)c1cccc(CC#N)c1`, the INHIBITION is listed as 80%.
As for `Oc1nc(C2CCN(Cc3ccccn3)CC2)cc2ccccc12`, the INHIBITION was -13.2%.
`CC(C)c1nc(O)c2nnn(C[C@H]3CCCN(Cc4cccs4)C3)c2n1`: the INHIBITION amounted to 2.55%.
As for `CCN(CC)CCN1CCO[C@H]2[C@@H](OCc3ccncc3)CC[C@@H]21`, the INHIBITION was 29%.
In the case of `Cc1cc2ncn(C(=O)N3CCCC3)c2cc1C`, the INHIBITION was found to be 22%.
Turning to `Cc1cccc2c1cnn2CCCNC(=O)CCCC(=O)O`, the INHIBITION is 60.1%.
Turning to `Cn1nc(Cn2cccn2)c2c1CN(C1CCOCC1)C2`, the INHIBITION is recorded as 44.2%.
`CCCc1noc(CN2CCCCC2Cn2cncn2)n1` (stereo not given): the INHIBITION turned out to be 27.2%.
As to `O=c1[nH]c(CCN2CCCCC2Cn2cccn2)nc2ccccc12` (stereo not given), the INHIBITION turned out to be 36.1%.
For `O=C(O)Cc1cccc(-n2ccnc2-c2ccc(Cl)s2)c1`, the INHIBITION amounted to 53.3%.
Next, `COC1COC2(CCN(C(=O)c3cocn3)CC2)C1` (stereo not given): 39.4%.
Turning to `O=C(NCCc1nnc[nH]1)Nc1cccc(SC(F)F)c1`, the INHIBITION is listed as 51.7%.
The same measure for `c1coc(CN2CCc3nnc(COc4cncnc4)n3CC2)c1`: 10.6%.
As to `COc1ccc(-n2ccc(C(=O)N(C)C(C)C3(C)CC3)n2)cc1` (stereo not given), the INHIBITION is 29.1%.
The same measure for `CCS(=O)(=O)N1C[C@H]2CC[C@](O)(c3ccc(C)cc3)[C@H]2C1`: -2.11%.
Consider `COc1cccc2c(=O)n(Cc3nc(C)cc(O)n3)cnc12`, for which the INHIBITION is given as 1.56%.
In the case of `CC(C)(C)NC(=O)COc1ccc(CNCCOc2ccccn2)cc1`, the INHIBITION came to 18.6%.
Consider `Cc1nnc([C@@]23CCO[C@@H]2CCN(Cc2scnc2C)C3)o1`, for which the INHIBITION is recorded as 10.4%.
Turning to `CCc1cc(NCc2ccc(-n3cncn3)c(C)c2)n(C)n1`, the INHIBITION came to 79.5%.
`NC(=O)c1c[nH]nc1NCc1ccc2c(c1)OCO2`: the INHIBITION turned out to be 4.35%.
Next, `Cn1cc(CCNC(=O)CCc2ccc3c(c2)OCO3)cn1`: 31.3%.
